# High-throughput results: PubChem BioAssay, SRMLSC
# Only some compounds are listed: those with a hit (about 6.3% of all), similar ones and a draw of the others.
# Spn MK inh: blocks S. pneumoniae mevalonate kinase; actives 0.48% (n = 65,000); inhibition, % at 10 µM; purified MK, PK/LDH-coupled NADH absorbance 340 nm;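 active = ranked among the strongest by inhibition in the single 10 µM screen, a fixed top-ranked set picked for dose follow-up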
# PMK inhibit: S. pneumoniae PMK inhibition; inhibition, % at 10 µM; AID 539; actives 0.49% (n = 65,000); purified PMK, PK/LDH-coupled NADH absorbance 340 nm;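 active = top-ranked compounds by inhibition in the single 10 µM screen, taking a fixed number of the strongest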;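 also: 0% = full reaction with DMSO carrier and 100% = background rate without enzyme reaction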
# DPM-DC inhibit: inhibitors of Streptococcus pneumoniae diphosphomevalonate decarboxylase; purified DPM-DC, PK/LDH coupled NADH fluorescence; calls only at 10 µM; actives 0.49% (n = 65,000); AID 556;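 active = the 320 compounds with the highest percent inhibition in the single-dose primary screen, excluding strongly autofluorescent ones, cut at about 32% in these data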;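 also: kinetic rate of NADH fluorescence loss reporting ADP formed by the decarboxylase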
# Autofluor 339: intrinsic fluorescence of library compounds, ex339/em460 – biochemical, MLSMR library, data from DPM-DC assay, artefact control, profiling panel; compound autofluorescence, ex339/em460 nm, NADH buffer; active compounds read high; 1 = no-compound wells, NADH background; fluorescence fold increase at 10 µM; actives 5.5% (n = 65,000); AID 709;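 active = at 10 µM, mean starting fluorescence two-fold or more over control wells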;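 also: signal is the first read of a kinetic run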
# NADH enzymes: blocks coupling enzymes of NAD/NADH assays. coupled PK/LDH NADH assays, four targets. AID 774. actives 0.02% (n = 65,000). IC50, µM (titrated, usually from 10 µM), for the others: top-dose inhibition;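 active = single-dose screening hits from any of four coupled enzyme assays that gave an IC50 when retested across doses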;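 also: the DPM-DC format reads NADH fluorescence rather than 340 nm absorbance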
# A340 absorber: absorbance at 340 nm; compound absorbance at 340 nm, fold over control; fold change at 10 µM; 65,000 tested, under 10 active;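 active = at 10 µM dose, initial 340 nm absorbance at least 2 fold that of control wells; inactive = change under 2 fold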;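 also: initial absorbance extrapolated from kinetic A340 decline of NADH oxidation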
# An asterisk follows results filed as active; i = inactive; / = no result given; + = active, no number.
SMILES,Spn MK inh,PMK inhibit,DPM-DC inhibit,Autofluor 339,NADH enzymes,A340 absorber
COCCCNC(=O)c1ccc(N2CCCC2)c(NS(=O)(=O)c2ccc(C)cc2)c1,8.0,25.0*,i,1.04,11.0%,1.05
COc1ccc(OC)c(NC(=O)CSc2nnnn2-c2ccc3c(c2)OCO3)c1,0.0,15.0,i,1.09,5.0%,0.99
O=C(c1cccs1)N1CCN(S(=O)(=O)N2CCCCC2)CC1,20.0,0.0,i,1.05,7.0%,1.03
O=c1c2c([nH]c3ccccc13)C(=C1CCCC1)CC2,0.0,0.0,/,2.11*,0.0%,1.12
CS(=O)(=O)NCCOc1ccc(S(=O)(=O)N2CCCc3ccccc32)cc1,0.0,0.0,i,1.13,0.0%,1.07
O=C(COC(=O)c1ccccc1NC(=O)c1ccco1)NCc1ccc2c(c1)OCO2,3.0,11.0,i,1.56,5.0%,1.07
CC(=O)Nc1cc2c(cc1C(C)=O)OCCO2,0.0,5.0,/,3.59*,3.0%,1.07
CC1=C(C(=O)OCC2CCCO2)C(c2ccccc2)NC(=O)N1 (configuration not stated),5.0,6.0,i,0.9,8.0%,1.01
CCOC(=O)N1CCC(NC(=O)c2cccn3c(=O)c4cc(Br)ccc4nc23)CC1,4.0,18.0,i,2.24*,7.0%,1.03
Cc1nnc2sc(-c3ccc(NC(=O)c4cccnc4)cc3)nn12,18.0,11.0,i,1.06,10.0%,1.12
Cc1cc(C)c2c(N)c(C(=O)N3CCN(c4ncccn4)CC3)sc2n1,13.0,10.0,i,2.2*,9.0%,1.01
COC(=O)Nc1nnc(-c2ccncc2)s1,10.0,4.0,/,3.7*,7.0%,1.1
CCOC(=O)C1CCCN(Cc2ccc(O)c(OC)c2)C1 (configuration not stated),30.0,0.0,i,1.1,10.0%,1.05
O=C(Nc1ccc2oc(-c3ccncc3)nc2c1)c1ccccc1F,14.0,16.0,/,3.71*,15.0%,1.05
CCOC(=O)N1CCN(C(=O)c2cc3c(=O)[nH]c4ccccc4c3s2)CC1,9.0,17.0,/,3.74*,13.0%,1.08
COCC(C)n1c(COc2ccccc2F)nnc1SCc1c(C)noc1C (configuration not stated),3.0,29.0*,i,1,11.0%,1
Cc1ccsc1CN1CCN(c2ccccn2)CC1,45.0*,0.0,i,1.09,15.0%,1.04
c1ccc(COc2ccc(CNn3cnnc3)cc2)cc1,6.0,11.0,i,1.02,8.0%,1.01
Cn1cnc2cc(NS(=O)(=O)c3ccc(Br)cc3)ccc21,5.0,0.0,i,0.95,2.0%,1.02
CC1=C(C(=O)OC(C)C)C(c2cccs2)C2=C(CCCC2=O)N1 (configuration not stated),4.0,1.0,i,1.52,2.0%,1.06
CC(C)CCOc1ccc(Cl)cc1CN1CCOCC1,0.0,5.0,i,1.08,2.0%,0.99
Fc1ccc(NCc2cn3ccccc3n2)cc1,2.0,12.0,i,1.02,5.0%,0.98
N#CC(C(=O)NC1CC1)c1nc2ccccc2nc1N1CCCC1 (configuration not stated),0.0,16.0,i,1.84,9.0%,1.04
COc1ccc(S(=O)(=O)N2CCC(C(=O)NCCC3=CCCCC3)CC2)cc1OC,10.0,12.0,i,1.13,7.0%,1.03
c1cncc(C(c2nnnn2C2CCCC2)N2CCCC2)c1 (configuration not stated),0.0,25.0*,i,1.09,8.0%,1.02
SMILES,Spn MK inh,PMK inhibit,DPM-DC inhibit,Autofluor 339,NADH enzymes,A340 absorber
COC(=O)c1[nH]c2cccc(OC)c2c1NC(=O)CCN1CC(C)CC(C)C1 (configuration not stated),9.0,9.0,i,2.69*,13.0%,1.06
O=c1[nH]c(CSc2nnc(-c3ccncc3)n2Cc2ccco2)nc2ccccc12,4.0,15.0,i,1.06,7.0%,0.99
CC(=O)c1cccc(NC(=O)c2cc3nc(C)cc(C)n3n2)c1,5.0,7.0,i,2.45*,10.0%,1.02
CCOC(=O)N1CCC(NC2CCCCCCC2)CC1,0.0,0.0,i,1.1,0.0%,1.04
O=c1c2ccccc2c(/C=N/n2cnnc2)c(O)n1-c1ccccc1F,9.0,14.0,i,2.97*,13.0%,1.04
CCOC(=O)C1CCN(Cc2ccc(OC)c(C)c2OC)CC1,48.0*,16.0,i,1,9.0%,0.98
Cc1ccc(S(=O)(=O)Nc2cc(C(=O)NCCN3CCCC3)ccc2N2CCCCC2)cc1,10.0,15.0,i,1.45,8.0%,1
COc1ccc(-c2oc3ncn4nc(Cc5ccccc5)nc4c3c2-c2ccc(OC)cc2)cc1,2.0,0.0,/,2.37*,1.0%,1.11
CCOC(=O)C1=C(C)NC2=C(C(=O)CCC2)C1c1ccsc1 (configuration not stated),7.0,3.0,i,2.48*,10.0%,1.11
N#CCSc1n[nH]c2nc3c(c(=O)n12)C1(CCCC1)Cc1ccccc1-3,8.0,0.0,/,2.25*,4.0%,1.06
O=C(O)c1ccc2cc[nH]c2c1,9.0,10.0,i,1.15,8.0%,1
CCOC1(OCC)N=C(N)C2(C#N)C(c3ccc(NC(C)=O)cc3)C12C#N (configuration not stated),2.0,14.0,i,0.99,10.0%,1
CCS(=O)(=O)NCCc1csc(C)n1,77.0*,8.0,i,1.08,28.0%,1
COc1ccc2[nH]c(=O)c(CN(Cc3cccs3)Cc3nnnn3C(C)(C)C)cc2c1,4.0,12.0,i,1.76,6.0%,1
CCOC(=O)C1CCN(C(=O)c2cc3cc4cc(OC)ccc4nc3o2)CC1,0.0,11.0,/,5.12*,6.0%,1.04
Cc1ccccc1OC(C)c1nc(-c2ccccc2)no1 (configuration not stated),2.0,12.0,i,1.14,5.0%,1.05
COc1cc2cc(CN(Cc3nnnn3Cc3ccccc3)CC3CCCO3)c(=O)[nH]c2cc1OC (configuration not stated),13.0,15.0,i,3.26*,18.0%,1.08
CC1(C)CC(=O)C2=C(C1)N(CCN1CCOCC1)C1=C(C(=O)CC(C)(C)C1)C2c1ccc(Cl)cc1,2.0,2.0,/,4.95*,2.0%,0.99
COc1ccc(CN2CCC(C(=O)N3CCN(c4ccccc4F)CC3)CC2)cc1OC,52.0*,0.0,i,1.11,17.0%,1.07
Cc1noc(C)c1CSc1nnc(-c2ccccc2F)n1CCc1ccccc1,3.0,14.0,i,1.03,6.0%,0.99
CCOC(=O)N1CCC(NC(=O)c2cc3c(-c4cccc(OC)c4)nn(C)c3s2)CC1,5.0,9.0,i,3.87*,12.0%,1.01
COCCNC(=O)C(C#N)c1nc2ccccc2nc1N1CCCCCC1 (configuration not stated),5.0,10.0,+,2.49*,20.0%,1.07
CCCN(CCO)Cc1cccc(Cl)c1,41.0*,0.0,i,1.1,14.0%,1.06
